# Data from publication PMC8384837, “Expanding the binding specificity for RNA recognition by a PUF domain”.
# Residue numbers refer to the chain shown, from its start.
# Assays:
# Assay in all cases: yeast three-hybrid, YBZ-1, SC-Leu-His + 0.5 mM 3-AT, 4 days
# Conditions in all cases: tags: N-Gal4 AD-HA kept; label: inside an RPR1-promoter hybrid RNA with tandem MS2 sites; ssRNA
# PUM1 PUF domain R7-RRN = PUM1 PUF domain R7-RRN (Homo sapiens, UniProt Q14671 828-1176, S1079R;N1080R;E1083N)
# Summary of the method: (§1)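 Sequencing with Illumina followed PCR amplification of the repeat regions from transformants grown four days on SC-Leu (input) or SC-Leu-His + 0.5 mM 3-AT (selection). The transformants were strain YBZ-1 with a LexA–MS2 coat fusion and a HIS3 reporter, carrying Pumilio-1 PUF domain libraries and matching RNA elements. The interaction score is the log change in variant frequency from input to selection, computed in log2 with a pseudocount of 1 for absent variants.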
# PUM1 PUF domain R2-VWW = PUM1 PUF domain R2-VWW (Homo sapiens, UniProt Q14671 828-1176, N899V;Y900W;Q903W)
# Summary of the method: as §1
# PUM1 PUF domain R2-FWW = PUM1 PUF domain R2-FWW (Homo sapiens, UniProt Q14671 828-1176, N899F;Y900W;Q903W)
# Summary of the method: as §1
# PUM1 PUF domain R3-GPR = PUM1 PUF domain R3-GPR (Homo sapiens, UniProt Q14671 828-1176, C935G;R936P;Q939R)
# Summary of the method: as §1
# PUM1 PUF domain R1-QCR = PUM1 PUF domain R1-QCR (Homo sapiens, UniProt Q14671 828-1176, S863Q;R864C;Q867R)
# Summary of the method: as §1
# PUM1 PUF domain R1-SYK = PUM1 PUF domain R1-SYK (Homo sapiens, UniProt Q14671 828-1176, R864Y;Q867K)
# Summary of the method: as §1
# PUM1 PUF domain R6-NWL = target: T1, PUM1 PUF domain R6-NWL (Homo sapiens, UniProt Q14671 828-1176, Y1044W;Q1047L)
# T1 sequence: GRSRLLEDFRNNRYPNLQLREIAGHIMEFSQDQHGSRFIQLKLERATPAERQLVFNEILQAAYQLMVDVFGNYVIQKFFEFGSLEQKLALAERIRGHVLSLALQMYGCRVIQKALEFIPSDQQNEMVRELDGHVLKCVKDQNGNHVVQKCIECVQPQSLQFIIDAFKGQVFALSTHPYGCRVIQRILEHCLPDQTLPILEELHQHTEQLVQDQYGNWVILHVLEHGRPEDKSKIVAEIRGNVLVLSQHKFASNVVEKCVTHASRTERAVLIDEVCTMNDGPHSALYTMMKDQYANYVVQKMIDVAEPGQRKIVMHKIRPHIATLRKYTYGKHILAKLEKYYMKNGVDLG
# Summary of the method: as §1
# PUM1 PUF domain R3-IWG = PUM1 PUF domain R3-IWG (Homo sapiens, UniProt Q14671 828-1176, C935I;R936W;Q939G)
# Summary of the method: as §1
# PUM1 PUF domain R5-RQN = PUM1 PUF domain R5-RQN (Homo sapiens, UniProt Q14671 828-1176, C1007R;R1008Q;Q1011N)
# Summary of the method: as §1
# PUM1 PUF domain R6-HWW = target: T2, PUM1 PUF domain R6-HWW (Homo sapiens, UniProt Q14671 828-1176, N1043H;Y1044W;Q1047W)
# T2 sequence: T1 sequence with N216H, L220W
# Summary of the method: as §1
# Chain of PUM1 PUF domain R3-GPR (Q14671 828-1176 C935G/R936P/Q939R): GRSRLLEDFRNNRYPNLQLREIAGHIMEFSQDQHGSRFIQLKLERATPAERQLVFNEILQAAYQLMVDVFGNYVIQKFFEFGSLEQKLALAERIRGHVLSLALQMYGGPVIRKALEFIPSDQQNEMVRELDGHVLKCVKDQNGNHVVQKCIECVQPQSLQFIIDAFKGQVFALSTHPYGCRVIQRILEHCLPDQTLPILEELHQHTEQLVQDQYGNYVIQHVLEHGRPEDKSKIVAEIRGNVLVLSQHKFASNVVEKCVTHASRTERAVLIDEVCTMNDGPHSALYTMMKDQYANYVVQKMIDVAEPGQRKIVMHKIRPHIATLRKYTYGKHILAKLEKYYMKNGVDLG
# Chain of PUM1 PUF domain R3-IWG (Q14671 828-1176 C935I/R936W/Q939G): as the sequence (Q14671 828-1176 C935G/R936P/Q939R) above, with G108I, P109W, R112G counted along it
sequence,measurement,setting,value
GGCUAGAACUAGUGGAUCCCCCGGCGCCCGGCGGCUCGAGCCCGGGUAAGUUUAAAUAGUCUGCAUGCCGCCGGGCGCCAUGCCUGCAGGUCGACUCUAGAAAACAUG,binding signal,PUM1 PUF domain R7-RRN,4.89 log2 enrichment (interaction score)
GGCUAGAACUAGUGGAUCCCCCGGCGCCCGGCGGCUCGAGCCCGGGUAAGUCUAAAUAGUCUGCAUGCCGCCGGGCGCCAUGCCUGCAGGUCGACUCUAGAAAACAUG,binding signal,PUM1 PUF domain R7-RRN,3.94 log2 enrichment (interaction score)
GGCUAGAACUAGUGGAUCCCCCGGCGCCCGGCGGCUCGAGCCCGGGUAAGUGUAAAAAGUCUGCAUGCCGCCGGGCGCCAUGCCUGCAGGUCGACUCUAGAAAACAUG,binding signal,PUM1 PUF domain R2-VWW,2.5 log2 enrichment (interaction score)
same,binding signal,PUM1 PUF domain R2-FWW,4.3 log2 enrichment (interaction score)
GGCUAGAACUAGUGGAUCCCCCGGCGCCCGGCGGCUCGAGCCCGGGUAAGUGUAACUAGUCUGCAUGCCGCCGGGCGCCAUGCCUGCAGGUCGACUCUAGAAAACAUG,binding signal,PUM1 PUF domain R3-GPR,1.8 log2 enrichment (interaction score)
GGCUAGAACUAGUGGAUCCCCCGGCGCCCGGCGGCUCGAGCCCGGGUAAGUGUAAAUUGUCUGCAUGCCGCCGGGCGCCAUGCCUGCAGGUCGACUCUAGAAAACAUG,binding signal,PUM1 PUF domain R1-QCR,1.4 log2 enrichment (interaction score)
GGCUAGAACUAGUGGAUCCCCCGGCGCCCGGCGGCUCGAGCCCGGGUAAGUGUAAAUCGUCUGCAUGCCGCCGGGCGCCAUGCCUGCAGGUCGACUCUAGAAAACAUG,binding signal,PUM1 PUF domain R1-QCR,2.48 log2 enrichment (interaction score)
same,binding signal,PUM1 PUF domain R1-SYK,2.72 log2 enrichment (interaction score)
GGCUAGAACUAGUGGAUCCCCCGGCGCCCGGCGGCUCGAGCCCGGGUAAGUGAAAAUAGUCUGCAUGCCGCCGGGCGCCAUGCCUGCAGGUCGACUCUAGAAAACAUG,binding signal,PUM1 PUF domain R6-NWL,2.34 log2 enrichment (interaction score)
GGCUAGAACUAGUGGAUCCCCCGGCGCCCGGCGGCUCGAGCCCGGGUAAGUGUAAUUAGUCUGCAUGCCGCCGGGCGCCAUGCCUGCAGGUCGACUCUAGAAAACAUG,binding signal,PUM1 PUF domain R3-GPR,3.57 log2 enrichment (interaction score)
same,binding signal,PUM1 PUF domain R3-IWG,3.86 log2 enrichment (interaction score)
GGCUAGAACUAGUGGAUCCCCCGGCGCCCGGCGGCUCGAGCCCGGGUAAGUGUCAAUAGUCUGCAUGCCGCCGGGCGCCAUGCCUGCAGGUCGACUCUAGAAAACAUG,binding signal,PUM1 PUF domain R5-RQN,4.58 log2 enrichment (interaction score)
GGCUAGAACUAGUGGAUCCCCCGGCGCCCGGCGGCUCGAGCCCGGGUAAGUGUAAGUAGUCUGCAUGCCGCCGGGCGCCAUGCCUGCAGGUCGACUCUAGAAAACAUG,binding signal,PUM1 PUF domain R3-GPR,1.82 log2 enrichment (interaction score)
same,binding signal,PUM1 PUF domain R3-IWG,5.3 log2 enrichment (interaction score)
GGCUAGAACUAGUGGAUCCCCCGGCGCCCGGCGGCUCGAGCCCGGGUAAGUGUGAAUAGUCUGCAUGCCGCCGGGCGCCAUGCCUGCAGGUCGACUCUAGAAAACAUG,binding signal,PUM1 PUF domain R5-RQN,1.54 log2 enrichment (interaction score)
GGCUAGAACUAGUGGAUCCCCCGGCGCCCGGCGGCUCGAGCCCGGGUAAGUGUAAAUAGUCUGCAUGCCGCCGGGCGCCAUGCCUGCAGGUCGACUCUAGAAAACAUG,binding signal,PUM1 PUF domain R6-HWW,4.93 log2 enrichment (interaction score)
same,binding signal,PUM1 PUF domain R6-NWL,5.32 log2 enrichment (interaction score)
same,binding signal,PUM1 PUF domain R3-GPR,0.81 log2 enrichment (interaction score)
same,binding signal,PUM1 PUF domain R3-IWG,5.45 log2 enrichment (interaction score)
